PubChem BioAssay (NCATS)
Where “and” joins values, the source holds several entries; their conditions need not be identical. Equal values may be shown once. Inconclusive results are not listed. Calls of active or inactive are those of the source. The call rests on the fitted dose curve; in most records, active means well fitted inhibition curve with a large enough effect; inconclusive means small, poorly fitted or top-dose-only effect; inactive means flat fitted curve, though single readings scatter.

How the values were obtained:
CRL-7250 = normal cell line; assay: Cytotoxic Profiling of Annotated Libraries Using Quantitative High-Throughput Screening (AID 1296008); settings: Five cell lines viability, CellTiter-Glo ATP luminescence, 48-72 h; max response: active compounds read low; on max response: on the % scale 0 is the no-effect control and ±100 the full control effect
Procedure, shortened: (§1)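 Cells exposed to compounds for 48 or 72 hr at 37 degrees Celsius. Viability read as ATP-coupled luminescence with CellTiter-Glo after 10 min at room temperature.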

HEK293 = assay: as above; settings: Five cell lines viability, CellTiter-Glo ATP luminescence, 48-72 h; max response: active compounds read low
Procedure, shortened: as §1

HaCat [1] = assay: as above; settings: Five cell lines viability, CellTiter-Glo ATP luminescence, 48-72 h; max response: active compounds read low
Procedure, shortened: as §1

KB-3-1 = assay: as above; settings: Five cell lines viability, CellTiter-Glo ATP luminescence, 48-72 h; max response: active compounds read low
Procedure, shortened: as §1

NIH3T3 [2] = assay: as above; settings: Five cell lines viability, CellTiter-Glo ATP luminescence, 48-72 h; max response: active compounds read low
Procedure, shortened: as §1

HACAT [3] = assay: qHTS assay to identify novel small-molecules to repurpose for Merkel cell carcinoma treatment (AID 1296009); settings: MCC and control cell lines, CellTiter-Glo viability, 72 h; at 44.8 µM (top of the series) unless noted; further: potency means the concentration at half of the fitted maximal effect
Procedure, shortened: (§2)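 Cells were treated for 72 hr at 37 degree celsius with compounds in 8- or 11-point dose response. Viability was read by CellTiter-Glo luminescence, normalized to no-cell (cytotoxicity) and DMSO controls.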

MCC-13 = assay: as above; settings: MCC and control cell lines, CellTiter-Glo viability, 72 h; series mostly up to 46 µM
Procedure, shortened: as §2

MCC-26 = assay: as above; settings: MCC and control cell lines, CellTiter-Glo viability, 72 h; series mostly up to 46 µM
Procedure, shortened: as §2

MKL-1 = assay: as above; settings: MCC and control cell lines, CellTiter-Glo viability, 72 h; series mostly up to 46 µM
Procedure, shortened: as §2

UISO = assay: as above; settings: MCC and control cell lines, CellTiter-Glo viability, 72 h; series mostly up to 46 µM
Procedure, shortened: as §2

MKL-2 = assay: as above; settings: MCC and control cell lines, CellTiter-Glo viability, 72 h; series mostly up to 46 µM
Procedure, shortened: as §2

WaGa = assay: as above; settings: MCC and control cell lines, CellTiter-Glo viability, 72 h; series mostly up to 46 µM
Procedure, shortened: as §2

HEK293T = assay: as above; settings: MCC and control cell lines, CellTiter-Glo viability, 72 h; at 44.8 µM (top of the series) unless noted
Procedure, shortened: as §2

NIH3T3 [4] = assay: as above; settings: MCC and control cell lines, CellTiter-Glo viability, 72 h; series mostly up to 44.8 µM
Procedure, shortened: as §2

TAB113 = assay: qHTS profiling for inhibitors of Plasmodium falciparum proliferation (AID 504749);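 further: 0% = DMSO vehicle and full inhibition = artemisinin control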; settings: P. falciparum in erythrocytes, SYBR Green DNA, 72 h; series mostly up to 28.7 µM
Procedure, shortened: (§3)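 P. falciparum-infected erythrocytes (0.3% parasitemia, 2.5% hematocrit) incubated with compound 72 h at 37 C, 5% CO2. Parasite DNA detected by SYBR Green after lysis, overnight at room temperature; normalised to 0.29 uM artemisinin and DMSO.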

TAB165 = assay: as above; settings: P. falciparum in erythrocytes, SYBR Green DNA, 72 h; series mostly up to 28.7 µM
Procedure, shortened: as §3
Further: nearly all actives have a fitted effect of over 60% in size.

CC1C(=O)OC2C(O)C34C5CC(C(C)(C)C)C36C(OC(=O)C6O)OC4(C(=O)O5)C12O (stereo unspecified)
inactive: outcome (CRL-7250) | max response (HEK293) -2.56% | outcome (HaCat [1]) | outcome (KB-3-1) | max response (NIH3T3 [2]) -22.7% | outcome (HACAT [3]) | Potency (MCC-13) | Potency (MCC-26) | Potency (MKL-1) | Potency (UISO)

CC=C(C(=CC)c1ccc(O)cc1)c1ccc(O)cc1
inactive: max response (CRL-7250) -2.03% | max response (HEK293) -14% | outcome (HaCat [1]) | max response (KB-3-1) -8.73% | max response (NIH3T3 [2]) -13.5% | outcome (HACAT [3]) | Potency (MCC-13) | Potency (MCC-26) | Potency (MKL-1) | Potency (MKL-2) | Potency (UISO) | Potency (WaGa)

O=C(O)C1=CO[C@@H](O[C@@H]2O[C@H](CO)[C@H](O)[C@H](O)[C@H]2O)[C@@H]2C(CO)=CC[C@H]12
inactive: max response (CRL-7250) 1.58% | outcome (HEK293) | max response (HaCat [1]) -0.469% | max response (KB-3-1) 7.89% | max response (NIH3T3 [2]) -17.7% | outcome (HEK293T) | Potency (MCC-13) | Potency (MCC-26) | Potency (MKL-1) | Potency (MKL-2) | Potency (UISO) | Potency (WaGa)

O=C(Nc1ccccc1)Nc1ccc(-c2ccc(C(=O)[C@H]3CCC[C@H]3C(=O)O)cc2)cc1
inactive: outcome (CRL-7250) | max response (HEK293) -0.566% | outcome (HaCat [1]) | max response (KB-3-1) 9.29% | max response (NIH3T3 [2]) 3.03% | outcome (HACAT [3]) | Potency (MCC-13) | Potency (MCC-26) | Potency (MKL-1) | Potency (MKL-2) | Potency (UISO) | Potency (WaGa)

NC(N)=Nc1nc(CSCCC(N)=NS(N)(=O)=O)cs1
inactive: max response (CRL-7250) -0.357% | max response (HEK293) -1.73% | outcome (HaCat [1]) | max response (KB-3-1) 6.28% | outcome (NIH3T3 [2]) | outcome (HACAT [3]) | Potency (MCC-13) | Potency (MCC-26) | Potency (MKL-1) | Potency (NIH3T3 [4]) | Potency (UISO)

C=C1c2cccc(O)c2C(O)=C2C(=O)[C@@]3(O)C(O)=C(C(N)=O)C(=O)[C@@H](N(C)C)[C@@H]3[C@@H](O)[C@H]12
inactive: Potency (TAB113) | max response (CRL-7250) -8.75% | max response (HEK293) 0.32% | outcome (HaCat [1]) | max response (KB-3-1) 1.29% | max response (NIH3T3 [2]) -2.7% | outcome (HACAT [3]) | Potency (MCC-13) | Potency (MCC-26) | Potency (MKL-1) | Potency (UISO) | Potency (WaGa)

Cc1cc2nc3c(=O)[nH]c(=O)nc-3n(CC(O)C(O)C(O)CO)c2cc1C (stereo unspecified)
inactive: Potency (TAB113) | Potency (TAB165) | outcome (CRL-7250) | max response (HEK293) -3.68% | outcome (HaCat [1]) | max response (KB-3-1) 9.48% | outcome (NIH3T3 [2]) | outcome (HACAT [3]) | Potency (MCC-13) | Potency (MCC-26) | Potency (MKL-1) | Potency (MKL-2) | Potency (NIH3T3 [4]) | Potency (UISO) | Potency (WaGa)

CC[C@H](NC(=O)[C@H](C)NC)C(=O)N1C[C@@H](O)C[C@H]1Cc1c(-c2[nH]c3cc(F)ccc3c2C[C@H]2C[C@H](O)CN2C(=O)[C@H](CC)NC(=O)[C@H](C)NC)[nH]c2cc(F)ccc12
inactive: outcome (CRL-7250) | max response (HEK293) 1% | outcome (HaCat [1]) | outcome (KB-3-1) | outcome (NIH3T3 [2]) | outcome (HACAT [3]) | Potency (MCC-13) | Potency (MCC-26) | Potency (NIH3T3 [4]) | Potency (UISO)

CCC(=O)NCC[C@@H]1CCc2ccc3c(c21)CCO3
inactive: max response (CRL-7250) -4.42% | max response (HEK293) -0.876% | outcome (HaCat [1]) | max response (KB-3-1) -2.73% | outcome (NIH3T3 [2]) | outcome (HACAT [3]) | Potency (MCC-13) | Potency (MCC-26) | Potency (MKL-1) | Potency (NIH3T3 [4]) | Potency (UISO) | Potency (WaGa)

C=CC[N+]1([C@H]2C[C@H]3[C@@H]4CC[C@H]5C[C@H](O)[C@@H](N6CCOCC6)C[C@]5(C)[C@@H]4CC[C@]3(C)[C@H]2OC(C)=O)CCCC1
inactive: outcome (CRL-7250) | max response (HEK293) -1.88% | outcome (HaCat [1]) | max response (KB-3-1) 8.47% | max response (NIH3T3 [2]) 4.84% | outcome (HACAT [3]) | Potency (MCC-13) | Potency (MCC-26) | Potency (MKL-1) | Potency (MKL-2) | Potency (UISO) | Potency (WaGa)

CC(C)(CO)[C@@H](O)C(=O)NCCC(=O)O
inactive: max response (CRL-7250) 0.71% | outcome (HEK293) | outcome (HaCat [1]) | max response (KB-3-1) 1.6% and 8.68% | max response (NIH3T3 [2]) -2.4% | outcome (HACAT [3]) | outcome (HEK293T) | Potency (MCC-13) | Potency (MCC-26) | Potency (MKL-1) | Potency (MKL-2) | Potency (UISO) | Potency (WaGa)

Nc1ncnc2c1ncn2[C@@H]1O[C@H](CO)[C@@H](O)[C@@H]1O
active: Potency (MKL-1) 14.8 µM | Potency (MKL-2) 1.66 µM | Potency (WaGa) 1.05 µM
inactive: outcome (CRL-7250) | max response (HEK293) -0.764% | outcome (HaCat [1]) | outcome (KB-3-1) | max response (NIH3T3 [2]) 3.26% | outcome (HACAT [3]) | Potency (MCC-13) | Potency (MCC-26) | Potency (UISO)

CC1CNc2c(cccc2S(=O)(=O)N[C@@H](CCCN=C(N)N)C(=O)N2CC[C@@H](C)C[C@@H]2C(=O)O)C1 (stereo partly specified)
inactive: outcome (CRL-7250) | outcome (HEK293) | outcome (HaCat [1]) | max response (KB-3-1) 9.69% | max response (NIH3T3 [2]) -2.95% | outcome (HACAT [3]) | outcome (HEK293T) | Potency (MCC-13) | Potency (MCC-26) | Potency (UISO)
active: Potency (MKL-1) 16.6 µM | Potency (MKL-2) 3.72 µM | Potency (WaGa) 4.69 µM
